The campaign covered roughly 52,000 compounds. About 4,300 (8.3%) were called active. What follows is part of a selection rich in actives, with near analogues and random picks from the rest. Values without a mark were called inactive. No stated cut-off is given here; in the data, active means survival mostly below about 52% (no sharp cut-off); inactive means mostly above about 56%.
Tested on: DeltatarO mutant
Assay: S. aureus survival, RN4220 and DeltatarO strains – OD600, teichoic acid synthesis inhibitors, primary screen (AID 463173)
Details: S. aureus RN4220 wild type/DeltatarO growth, OD600, 18 h, hits give low values, screened at 18.75 µg/mL (by protocol)

Row | SMILES | survival
1 | Cc1nc2nc(NC(=O)C(C)C)[nH]n2c(=O)c1Cc1ccccc1 | 98%
2 | O=S(=O)(Nc1nc2n(n1)C(c1ccc(F)cc1)C=C(c1ccccc1)N2)c1ccccc1 (stereo not drawn) | 73%
3 | Nc1c(-c2nc(-c3ccc(F)cc3)cs2)c2ccccn2c1C(=O)c1ccc2c(c1)OCO2 | 89%
4 | CCCOc1ccc(C(=O)NCC(c2ccc(OC)cc2)N2CCCCC2)cc1 (stereo not drawn) | 84%
5 | Cc1ccc(NC(=O)c2cccc(NC(=O)N3CCSc4ncccc43)c2)cc1Cl | 88%
6 | CC1CCN(S(=O)(=O)c2nnc(NC(=O)c3cccc(Br)c3)s2)CC1 | 31% (active)
7 | Cc1ccccc1NC(=O)CCS(=O)(=O)c1cc(Br)cc2c1N(C(=O)C1CC1)CC2 | 96%
8 | CCNC(=O)C1CCCN(c2nn3cc(-c4ccc(C)cc4)nc3s2)C1 (stereo not drawn) | 74%
9 | CCNC(=O)Nc1ccc2nc(C)n(Cc3cccc(Cl)c3)c(=O)c2c1 | 104%
10 | Cn1cc(C(=O)Nc2ccc(C#N)cc2)c2ccccc2c1=O | 63%
11 | Cc1ccc2c(c1)-c1c(c(C(=O)NCCc3ccccc3)nn1C)CS2 | 37% (active)
12 | Cc1ccc(NC(=O)c2cnc(N3CCCC3)nc2C)cc1F | 89%
13 | COc1ccc(O)c(-c2cn[nH]c2-c2cccs2)c1 | 89%
14 | COc1ccc(OC)c(NC(=O)c2cnn(-c3ccc(C)cc3)c2C2CCNCC2)c1 | 92%
15 | COc1ccc(-c2nc(C)c(CCNC(=O)c3cccs3)s2)cc1 | 61%
16 | Clc1ccc(C(c2ccccc2)c2c[nH]c3ccccc23)s1 (stereo not drawn) | -3% (active)
17 | CC1CCN(S(=O)(=O)c2nnc(NC(=O)c3cccc(F)c3)s2)CC1 | 31% (active)
18 | O=C(NCc1ccccc1F)C1CCN(Cc2cc3ccccc3n2Cc2cccc(Cl)c2)CC1 | 78%
19 | Cc1ccc(S(=O)(=O)c2nc(-c3ccc(Cl)cc3)oc2N2CCCCCC2)cc1 | 36% (active)
20 | Cc1cccc(N2CCN(C(=O)c3nn(C)c4c3CS(=O)(=O)c3ccccc3-4)CC2C)c1 (stereo not drawn) | 71%
21 | CCOc1ccc(-n2c(SCC(=O)NCC3CCCO3)nc3c([nH]c4ccccc43)c2=O)cc1 (stereo not drawn) | 74%
22 | Cc1c(Cl)cccc1NC(=O)CCn1nc(C)c2c(C)n(-c3ccccc3)nc2c1=O | 92%

Row | SMILES | survival
23 | COc1ccc(Cn2c(CCC(=O)Nc3ccc(Br)c(C)c3)nc3cccnc32)cc1 | 71%
24 | CCc1cc(=O)[nH]c(SCc2nc(-c3ccccc3)no2)n1 | 95%
25 | CCN(CCCNC(=O)c1cc2c(=O)[nH]c3ccc(C)cc3c2s1)c1ccc(C)cc1 | 68%
26 | COc1ccc(Cn2c(CCC(=O)NCc3cccc(Cl)c3)nc3cccnc32)cc1 | 129%
27 | CN(C)c1ccc(CN(CC2CCCO2)C(=O)COc2ccc(Cl)cc2)cc1 (stereo not drawn) | 59%
28 | Cc1cccc(Cn2c(-c3cccc(Br)c3)nc3ccccc32)c1 | 122%
29 | Cc1ccccc1CNC(=O)c1ccc(CS(=O)Cc2ccc(Cl)cc2)o1 (stereo not drawn) | 79%
30 | CCOC(=O)c1ccccc1NC(=O)CN1C(=O)CC(c2ccco2)Sc2ccccc21 (stereo not drawn) | 72%
31 | CCCCCSc1nnc2c(n1)OC(c1ccc(C)s1)N(C(C)=O)c1ccccc1-2 (stereo not drawn) | 45% (active)
32 | Cc1ccc(Sc2ccc(N3CCC(C(=O)Nc4ccc(Cl)cc4)CC3)nn2)cc1 | 72%
33 | COc1ccc(CN(Cc2ccco2)C(=O)c2ccccc2F)cc1 | 74%
34 | Cc1cc(N2CCCC2)nc(SCC(=O)c2ccccc2)n1 | 77%
35 | CCc1ccc2oc(-c3ccc(C)c(NC(=O)Cc4ccccc4)c3)nc2c1 | 145%
36 | O=C(COc1ccc2ccccc2c1)NC1CC(=O)N(c2ccc(F)cc2)C1 (stereo not drawn) | 69%
37 | COc1ccccc1N1CCN(C(=O)C2CCN(S(=O)(=O)c3cn(C)cn3)CC2)CC1 | 46% (active)
38 | COc1ccc2c(c1)c1c(c(=O)n(-c3cccc(C)c3)c(=O)n1Cc1cccc(Cl)c1)n2C | 84%
39 | Cc1cc(SCC(=O)Nc2ccc(Cl)cc2)nc2ccccc12 | 65%
40 | Cc1ccccc1C(=O)N1CCN(CCc2ccccn2)CC1 | 49%
41 | CC(=O)N1CCc2cc(Br)cc(S(=O)(=O)NCCc3ccc(Cl)cc3)c21 | 45% (active)
42 | COc1ccc(OCC(=O)Nc2cc(-c3nc4ccccc4s3)ccc2C)cc1 | 45% (active)
43 | CC(C)c1ccccc1NC(=O)CSc1nnc(COc2ccccc2Cl)o1 | 99%
44 | Cc1ccc(Nc2cc(C(=O)NC3CCCC3)c3ccccc3n2)c(C)c1 | 77%

Row | SMILES | survival
45 | Cc1ccc(CCNC(c2ccc(F)cc2)c2nnc(-c3ccccc3Cl)o2)cc1 (stereo not drawn) | -8% (active)
46 | Cc1ccc(CNC(=O)c2cc3c(s2)-c2c(C)cccc2OC3)cc1 | 68%
47 | CCCN1CCN(CCCNC(=O)c2cc3c(s2)-c2c(C)cccc2OC3)CC1 | 127%
48 | O=C(CSc1cn(CCNC(=O)c2cccc(C(F)(F)F)c2)c2ccccc12)Nc1ccc2c(c1)OCCO2 | 87%
49 | CCCCOC(=O)c1ccc(Nc2nc3ccccc3c3nnc(C)n23)cc1 | 25% (active)
50 | COc1ccc(-n2c(-c3ccc(C)cc3)cc3c2CC(C)(C)CC3=O)cc1Cl | 80%
51 | COc1cc2c(C(=O)Nc3cc(OC)c(OC)c(OC)c3)cn(C)c(=O)c2cc1OC | 63%
52 | COc1ccc(C)cc1S(=O)(=O)NCC(c1ccc(N(C)C)cc1)N1CCc2ccccc21 (stereo not drawn) | 55%
53 | CC1CCN(C(=O)CSc2nnc(-c3ccccc3Cl)o2)CC1 | 104%
54 | COc1ccc(-c2noc(CN(C(=O)C(C)Oc3ccc(C)cc3)C(C)C)n2)cc1 (stereo not drawn) | 63%
55 | CCCN1CCN(C(=O)Cn2c(-c3cccs3)cc3ccccc32)CC1 | 95%
56 | Cc1cccc(N2CCN(c3nc4ccc(C(=O)c5ccccc5)cc4n4cnnc34)CC2C)c1 (stereo not drawn) | 76%
57 | CCOc1ccc(OC(=O)c2c(-c3ccccc3Cl)noc2C)cc1 | 72%
58 | Cc1ccc(Sc2c(C)nn(C(=O)COc3ccccc3)c2C)cc1 | 25% (active)
59 | COc1ccc(CNC(=O)c2cc3cc(OC)ccc3oc2=O)cc1 | 51%
60 | CC(NC(=O)c1ccc2c(c1)CCN2S(C)(=O)=O)c1ccccc1 (stereo not drawn) | 91%
61 | Cc1ccc(-c2cn3cccc(C)c3n2)cc1NS(=O)(=O)c1ccccc1 | 41% (active)
62 | O=C(Nc1ccc(OC(F)(F)F)cc1)C1CCN(S(=O)(=O)c2ccc3[nH]c(=O)ccc3c2)CC1 | 92%
63 | COc1ccc(Br)cc1[C@@H]1Nc2ccc(C(=O)O)cc2[C@@H]2C=CC[C@@H]21 | 36% (active)
64 | CCC(Sc1nnc2c(n1)[nH]c1ccccc12)C(=O)Nc1ccccc1OC (stereo not drawn) | 56%
65 | COc1cccc(OC(=O)CSc2nnc(-c3ccc4c(c3)OCO4)o2)c1 | 59%
66 | COc1ccc(CC(NC(C)=O)C(=O)NC2CCN(c3nc(OC)nc(OC)n3)CC2)cc1 (stereo not drawn) | 88%

Row | SMILES | survival
67 | COc1ccc(-c2cc(NCc3ccc(F)cc3)n3cnnc3n2)cc1 | 61%
68 | Cc1ccc(N2C(=O)CSC23C(=O)N(CC(=O)NC2CCCCC2)c2ccccc23)cc1 (stereo not drawn) | 79%
69 | Cc1ccc(Sc2c(C)nn(C(=O)COc3ccc(F)cc3)c2C)cc1 | 92%
70 | Cc1nc2nc(NCc3cccc(Cl)c3)[nH]n2c(=O)c1Cc1ccccc1 | 78%
71 | COc1ccc2c(c1)N(C)/C(=C1/SC(=O)N(c3ccccc3)C1=O)S2 | 94%
72 | CCc1ccc(C2CC(=O)c3c([nH]c(C(=O)OCC4CCCCC4)c3C)C2)cc1 (stereo not drawn) | 89%
73 | CC(=O)Nc1ccc(NC(=O)CCc2c(C)nc3c(c(C)nn3-c3ccc(C)cc3)c2C)cc1 | 114%
74 | Cc1cccc(NC(=O)N2CCC(CN3CCCCCC3)CC2)c1C | 81%
75 | Cc1nc2c(C(=O)NCc3ccccc3Cl)cnn2c(C)c1Cc1ccccc1 | 79%
76 | COc1ccc(OC)c(NC(=O)c2nc(S(=O)(=O)Cc3ccc(F)cc3)ncc2Cl)c1 | -5% (active)
77 | CC(NC(=O)C1CCN(c2nc3ccccc3nc2C(F)(F)F)CC1)c1ccccc1 (stereo not drawn) | 37% (active)
78 | O=C1C2C3C=CC(C3)C2C(=O)N1CCCCN1C(=O)C2C3C=CC(C3)C2C1=O (stereo not drawn) | 93%
79 | Cc1cc(=O)n2nc(N3CCC(C(=O)NCc4ccccc4Cl)CC3)sc2n1 | 87%
80 | Cc1nn(-c2ccccc2)c(-n2cccc2)c1C(=O)NCCc1ccc(Cl)cc1 | 4% (active)
81 | COC(=O)c1ccc(-n2nnc(-c3nc(-c4ccc5c(c4)OCO5)no3)c2C)cc1 | 82%
82 | Cc1ccc(-n2nc3cc(C)c(NC(=O)c4ccc(-c5ccccc5)o4)cc3n2)cc1 | 46% (active)
83 | Cc1ccc(Cl)cc1NC(=O)CN1C(=O)CSc2ccc(S(=O)(=O)N3CCCC3)cc21 | 97%
84 | COc1cccc(C(=O)Nc2ccc3nc(SCc4ccc(C)cc4)sc3c2)c1 | 64%
85 | COC(=O)c1ccc(NC(=O)c2cc(=O)c3ccc(C)cc3o2)cc1 | 96%
86 | COCCCn1c(=O)c2sccc2n2c(CCCC(=O)Nc3ccc(F)c(F)c3)nnc12 | 83%
87 | O=C(Nc1ccc(-c2cc(C(F)(F)F)nn2-c2ccccc2)cc1)c1cccc(F)c1 | 26% (active)
88 | COc1ccc(NC(=O)c2ccc(-c3nc(CSc4ccccc4)c(C)o3)cc2)cc1OC | 84%
